Rows were chosen to be rich in hits. Some 0.86% of all compounds tested hit in one or more screens of this group.
TLR9-MyD88 block: inhibitors of human TLR9-MyD88 binding | CHO BLA complementation TLR9-MyD88, CCF4 FRET ratio | 340,000 tested, 0.21% active | inhibition, % at 4.98 µM;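 active means inhibition above the mean over all tested compounds plus 3 SD, cut at about 21% in these data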;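 further: 0% = DMSO only wells and 100% = clavulanate BLA inhibitor control wells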
IDE cell inh: cellular human IDE inhibition. P14735. HEK cells, FAbetaB cleavage, fluorescence polarization. inhibition, % at 5.59 µM. 320,000 tested, 0.41% active;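 active means percent inhibition above the average of all tested compounds plus 3 SD, set per screening campaign, cut at about 16% in these data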;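 further: IDE supplied by intact live HEK cells; FP after avidin binding of uncleaved biotin substrate so inhibition keeps polarization high; 0% = DMSO wells and 100% = 60 µM reference IDE inhibitor Ii1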
NOD2 RIPK2 PPI: inhibitors of human NOD2-RIPK2 interaction. AID 624267. inhibition, % at 4.98 µM. O43353. CHO BLA complementation NOD2-RIPK2, CCF4 ratio. 360,000 tested, 0.38% active; in the data active means inhibition above about 21%;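 further: 0% = vehicle only and 100% = reference blocker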
IDE act: IDE (human) activation, cell-based | P14735 | HEK cells, FAbeta-B cleavage, fluorescence polarization; 0% vehicle, 100% cell-free pure enzyme wells | activation, % at 5.96 µM | 340,000 tested, 0.073% active;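 active means activation above the mean of all tested compounds plus 3 SD, set per screening campaign, cut at about 17% in these data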
TLR4 MyD88 comp: blocks binding of human TLR4 to MyD88 | inhibition, % at 8.4 µM | O00206+Q99836 | AID 861 | 200,000 tested, 0.18% active | HeLa CL3-4 TLR4/MyD88 BLA complementation, FRET ratio; in the data active means inhibition above about 25%;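 further: 0% = vehicle and 100% = reference inhibitor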
Target sequence (O00206 whole entry, looked up): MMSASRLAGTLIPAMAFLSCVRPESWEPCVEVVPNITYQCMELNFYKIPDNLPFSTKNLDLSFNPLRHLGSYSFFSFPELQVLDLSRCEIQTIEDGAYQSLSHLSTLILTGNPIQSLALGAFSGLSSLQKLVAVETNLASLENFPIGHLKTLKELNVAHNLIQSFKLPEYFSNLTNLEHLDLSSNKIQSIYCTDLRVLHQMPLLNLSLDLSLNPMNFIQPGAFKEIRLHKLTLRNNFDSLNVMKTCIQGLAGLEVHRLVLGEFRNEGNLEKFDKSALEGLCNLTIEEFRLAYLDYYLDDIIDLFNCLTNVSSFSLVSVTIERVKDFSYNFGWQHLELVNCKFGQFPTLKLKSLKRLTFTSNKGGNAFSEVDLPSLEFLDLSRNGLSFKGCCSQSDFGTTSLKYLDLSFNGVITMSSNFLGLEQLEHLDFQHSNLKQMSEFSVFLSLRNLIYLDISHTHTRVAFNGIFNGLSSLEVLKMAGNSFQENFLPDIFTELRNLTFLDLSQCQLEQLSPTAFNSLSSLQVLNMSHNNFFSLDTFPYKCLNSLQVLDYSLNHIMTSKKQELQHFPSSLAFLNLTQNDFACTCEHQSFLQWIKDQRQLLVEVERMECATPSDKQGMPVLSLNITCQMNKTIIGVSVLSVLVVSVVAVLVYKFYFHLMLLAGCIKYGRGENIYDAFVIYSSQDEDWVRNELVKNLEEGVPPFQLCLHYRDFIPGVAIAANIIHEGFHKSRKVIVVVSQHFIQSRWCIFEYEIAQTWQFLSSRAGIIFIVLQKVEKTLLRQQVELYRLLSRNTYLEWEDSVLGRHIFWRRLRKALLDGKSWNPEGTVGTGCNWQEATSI
Target sequence (Q99836 whole entry, looked up): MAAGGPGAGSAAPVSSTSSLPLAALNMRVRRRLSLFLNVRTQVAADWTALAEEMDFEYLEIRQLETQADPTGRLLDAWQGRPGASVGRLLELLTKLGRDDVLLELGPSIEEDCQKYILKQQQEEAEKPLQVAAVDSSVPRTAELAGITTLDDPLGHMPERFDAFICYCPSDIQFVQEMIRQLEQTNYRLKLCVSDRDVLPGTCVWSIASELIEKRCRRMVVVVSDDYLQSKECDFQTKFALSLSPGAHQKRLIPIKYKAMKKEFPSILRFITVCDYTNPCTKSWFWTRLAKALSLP
IDE cell inh cf: confirmation of human insulin-degrading enzyme inhibitors in cells; inhibition, % at 5.59 µM; 1,200 tested, 51% active; HEK cells, FAbetaB cleavage, fluorescence polarization; shares compounds with IDE cell inh; AID 435028;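 active means mean inhibition across triplicate wells above the cutoff set by the earlier primary insulin-degrading enzyme screen, cut at about 16% in these data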;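 further: 0% = DMSO wells and 100% = 60 µM reference IDE inhibitor Ii1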
HEK293 tox: kills HEK cells in IDE inhibitor counter-screen; HEK293 cytotoxicity, ATP luminescence; inhibition, % at 5.59 µM; shares compounds with IDE cell inh; 1,200 tested, 28% active; in the data active means inhibition above about 22%;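 further: 0% = vehicle wells and 100% = reference cytotoxic drug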
* = called active by the depositor; x = not tested or not shown.

SMILES	TLR9-MyD88 block	IDE cell inh	NOD2 RIPK2 PPI	IDE act	TLR4 MyD88 comp	IDE cell inh cf	HEK293 tox
COC1CC(C)C(OC)c2cc(O)cc(c2O)NC(=O)C(C)=CC=CC(C)C(OC(N)=O)C(C)=CC(C)C1OC (stereo not drawn)	8	x	-4	3	x	x	x
Cc1cccc(C(=O)Nc2cccc(-c3ccc4nncn4n3)c2)c1	3	20*	-14	-29	1	12	17
Cc1ccccc1N1C(=O)c2ccccc2N2C(=O)c3ccccc3C12 (stereo not drawn)	-3	3	-17	-1	-6	x	x
Cc1nnsc1C(=O)N/N=C/c1ccccc1	-5	-4	-8	7	14	x	x
Cc1nnsc1C(=O)N/N=C/c1ccc2ccccc2c1O	4	90*	-1	-73	-15	114*	113*
CC[n+]1ccc(/C=C/c2c[nH]c3ccccc23)cc1	4	24*	5	-14	x	41*	71*
COc1cc(OC)c(OC)cc1/C=C/c1cc(C(=O)O)c2ccccc2n1	9	-7	6	3	10	x	x
CCOC(=O)/C(C#N)=C(C)/C=C1\Sc2ccccc2N1CC	-5	44*	-3	-64	-6	78*	36*
O=C(COc1ccc2c3c(c(=O)oc2c1)CCC3)N1CCN(c2ccccc2)CC1	6	18*	2	-13	x	5	7
COc1ccc(C(=O)/C=C/Nc2ccc(C)cn2)cc1OC	5	1	-7	6	-9	x	x
COc1c(C(=O)Nc2ccc(CN3CCOCC3)cc2)cc2ccccc2c1Br	-1	-7	-2	3	x	x	x
Cc1cc(NC(=O)CSc2nnc(-c3ccoc3C)o2)no1	-4	2	-1	2	-4	x	x
O=C(O)CN1C(=O)/C(=C\c2cn(CC(=O)N3CCOCC3)c3ccccc23)SC1=S	4	67*	-1	-108	5	114*	9
COc1cc(/C=C2\SC(=N)N(c3ccc(F)cc3)C2=O)ccc1O	1	26*	3	-14	-7	19*	20
COc1ccccc1N=C1NC(=O)/C(=C/c2ccc(N(C)C)cc2)S1	9	53*	17	-70	x	56*	53*
O=C1c2cccc3c(N4CCCCC4)ccc(c23)C(=O)N1c1ccccn1	7	75*	6	-7	16	109*	21
CC1=NN2C(=N)/C(=C\c3ccc(SCc4ccccc4)o3)C(=O)N=C2S1	10	-1	-3	3	0	x	x
O=C(NNc1ncnc2sccc12)c1ccc(Cl)cc1	x	2	-5	x	x	x	x
CC(=O)c1ccc(NCC(=O)N2CCN(c3ccccc3)CC2)cc1	-13	21*	6	-17	-7	7	9
Cc1cccc(C(=O)NC(=S)NNC(=O)COc2ccc(Cl)cc2)c1	18	x	0	1	-3	x	x
N#C/C(=C\c1ccc(-c2ccccc2C(=O)O)o1)c1nc2ccccc2[nH]1	5	31*	-12	-38	x	53*	4
N#Cc1ccccc1OCCN1C(=O)c2ccccc2C1=O	-9	1	0	4	14	x	x
COc1ccc(N(C(=O)c2cccc(OC)c2OC)C2C=CS(=O)(=O)C2)cc1 (stereo not drawn)	-9	-3	-1	2	-5	x	x
C(=N\NC1=Nc2cccc3cccc1c23)/c1ccccc1	11	9	14	-1	0	x	x
N#C/C(=C\c1cccs1)c1nc2ccccc2[nH]1	-2	-2	-3	5	-6	x	x
Cc1cc2nc(/C(C#N)=C\c3ccc(-c4ccccc4C(=O)O)o3)[nH]c2cc1C	-1	31*	2	-124	x	134*	8
COc1ccc(NC(=O)c2cc3cc(C)ccc3n2C)c(OC)c1	-7	3	-6	-1	x	x	x
COc1ccc(/C=C(\C#N)C(=O)NCCc2ccccc2)cc1OCc1ccccc1	0	9	-9	-1	-6	x	x
CN(C)c1ccc(/C=C2\C(=N)N3N=C(CC(=O)N4CCCCC4)SC3=NC2=O)cc1	14	21*	4	-58	x	49*	9
COc1ccc(N=C2NC(=O)/C(=C/c3ccc(O)c(OC)c3)S2)cc1	9	25*	0	-24	-6	32*	12
